PubChem BioAssay AID1159580 (chemical genetic matrix, 2015)
Among all 5,500 compounds or so, about 2,000 (36%) were called active. Another 18% or so got no clear call; they are omitted. Cut-off read from the data, not from the text of the source: active = normalized growth mostly below about 0.91 (no sharp cut-off); inconclusive = no clear call, values can overlap the other calls; inactive = mostly above about 0.92. Some of the results follow.

Test: chemical genetic growth profiling, strain panel (AID 1159580);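 note: tested at 20 µM; growth read once vehicle control cultures reached saturation at 30 °C; 1 = growth at the plate median or of vehicle wells; lower values mean less growth of the strain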
Settings: growth OD
[1] = S. cerevisiae deletion strains, locus YAL013W, strain DEP1, active compounds read low
[2] = S. cerevisiae deletion strains, locus YBR229C, strain ROT2, active compounds read low
[3] = S. cerevisiae deletion strains, locus YDL101C, strain DUN1, active compounds read low
[4] = S. cerevisiae deletion strains, locus YDL134C, strain PPH21, active compounds read low
[5] = S. cerevisiae deletion strains, locus YDR150W, strain NUM1, active compounds read low
[6] = S. cerevisiae deletion strains, locus YEL061C, strain CIN8, active compounds read low
[7] = S. cerevisiae deletion strains, locus YGR078C, strain PAC10, active compounds read low
[8] = S. cerevisiae deletion strains, locus YHR030C, strain SLT2, active compounds read low
[9] = S. cerevisiae deletion strains, locus YHR087W, strain rtc3, active compounds read low
[10] = S. cerevisiae deletion strains, locus YJR075W, strain HOC1, active compounds read low
[11] = S. cerevisiae deletion strains, locus YLR039C, strain RIC1, active compounds read low
[12] = S. cerevisiae deletion strains, locus YLR058C, strain SHM2 (second series), active compounds read low
[13] = S. cerevisiae deletion strains, locus YLR085C, strain ARP6, active compounds read low
[14] = S. cerevisiae deletion strains, locus YLR262C, strain YPT6, active compounds read low
[15] = S. cerevisiae deletion strains, locus YML094W, strain GIM5, active compounds read low
[16] = S. cerevisiae deletion strains, locus YMR219W, strain ESC1, active compounds read low
[17] = S. cerevisiae deletion strains, locus YMR263W, strain SAP30, active compounds read low
[18] = S. cerevisiae deletion strains, locus YMR307W, strain GAS1, active compounds read low
[19] = S. cerevisiae deletion strains, locus YNL153C, strain GIM3, active compounds read low
[20] = S. cerevisiae deletion strains, locus YNL298W, strain CLA4 (second series), active compounds read low
[21] = S. cerevisiae deletion strains, locus YNL322C, strain KRE1, active compounds read low
[22] = S. cerevisiae deletion strains, locus YNR030W, strain Alg12, active compounds read low
[23] = S. cerevisiae deletion strains, locus YOL006C, strain TOP1, active compounds read low
[24] = S. cerevisiae deletion strains, locus YPL055C, strain LGE1, active compounds read low
[25] = S. cerevisiae deletion strains, locus YPL241C, strain CIN2, active compounds read low
[26] = S. cerevisiae deletion strains, locus YPR135W, strain CTF4, active compounds read low
[27] = S. cerevisiae strains, strain wild type, active compounds read low

Measured: normalized growth

CCc1cccc(C)c1NC(=O)N1CCN(C(=O)OC(C)(C)C)CC1
inactive: [1] 0.992 | [2] 0.99 | [3] 0.987 | [4] 1.01 | [5] 1.03 | [6] 1.01 | [7] 1 | [8] 1.01 | [9] 0.995 | S. cerevisiae deletion strains, locus YJR043C, strain POL32, active compounds read low 1 | [10] 0.988 | [11] 1.04 | [12] 0.99 | [13] 1 | [14] 0.984 | [15] 0.991 | [16] 0.984 | [17] 1.01 | [18] 1.05 | [19] 0.994 | [20] 1.02 | [21] 0.999 | [22] 1.01 | [23] 1.01 | [24] 0.987 | [25] 1.03 | [26] 1.01 | [27] 1

CC(N)=NCc1cccc(CN)c1
inactive: [1] 1.02 | S. cerevisiae deletion strains, locus YAL040C, strain CLN3, active compounds read low 1.01 | S. cerevisiae deletion strains, locus YCL061C, strain MRC1 (second series), active compounds read low 1.01 | [5] 1.01 | S. cerevisiae deletion strains, locus YDR363W, strain ESC2, active compounds read low 1.02 | S. cerevisiae deletion strains, locus YER002W, strain NOP16, active compounds read low 1.03 | [18] 1.03 | S. cerevisiae deletion strains, locus YNL175C, strain NOP13, active compounds read low 1.02 | S. cerevisiae deletion strains, locus YNL197C, strain WHI3, active compounds read low 1 | S. cerevisiae deletion strains, locus YNL224C, strain SQS1, active compounds read low 1 | S. cerevisiae deletion strains, locus YOR083W, strain WHI5 (second series), active compounds read low 0.996 | [25] 1.01

CCSC(SCC)[C@H](O)[C@@H](O)[C@H](O)CO
inactive: [1] 0.976 | [2] 0.992 | [3] 0.993 | [4] 1.01 | [5] 0.995 | [6] 0.998 | [7] 0.981 | [8] 0.939 | [9] 0.98 | [10] 0.994 | [11] 0.992 | [12] 0.993 | [13] 1.05 | [14] 0.904 | [15] 1.02 | [16] 1 | [17] 0.994 | S. cerevisiae deletion strains, locus YNL128W, strain TEP1, active compounds read low 1 | [19] 0.988 | [20] 0.988 | [21] 0.985 | [22] 0.992 | [23] 1.01 | [24] 1 | [25] 1.04 | [26] 0.922 | [27] 0.992
